# Gal4-VP16 FLuc – Gal4-VP16 reporter inhibition counter-screen | Drosophila S2 Gal4-VP16 UAS-luciferase, luminescence, 20 h | Potency, µM (titrated, usually from 53.6 µM), actives largely listed as inhibitors | 3.5% of 310,000 active;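 also: Gal4-VP16 expression switched on by copper sulfate through the metallothionein promoter; nearly all actives have a fitted effect of over 50% in size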
# RORgamma inh – inhibitors of mouse ROR gamma transcriptional activity; 5.4% of 310,000 active; Drosophila S2 Gal4-RORgamma UAS-luciferase reporter, 20 h; AID 2551; Potency, µM (series often up to 53.6 µM), usual class: inhibitors; P51450; also: nearly all actives have a fitted effect of over 60% in size
#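 Read-out: Photinus luciferase luminescence; inhibitors lower reporter signal. Insect Schneider cells with Gal4-ROR gamma fusion under metallothionein promoter, UAS reporter; 700 uM final copper sulfate induction, 20 hr, ambient temperature.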
# Sfp inh – blocks B. subtilis Sfp PPTase activity. Q9F4F7. Biochemical Sfp PPTase activity, qHTS. Potency, µM, most hits filed as inhibitors. 3.5% of 310,000 active;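 also: the enzyme is Sfp with the accession as filed and its product quenches rhodamine fluorescence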
#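 With Hepes-Na pH 7.6 buffer containing 10 mM MgCl2, Sfp (15 nM) modified BHQ-2-YbbR (12.5 uM) using rhodamine-CoA (5 uM). Two reads 30 minutes apart at 525/598 nm yielded each well's rate.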
# ALDH1A1 block – ALDH1A1 (human) enzyme inhibition; P00352; Potency, µM (doses to about 75.3 µM), actives largely listed as inhibitors; AID 1030; 7.3% of 220,000 active; Purified ALDH1A1, NADH fluorescence, propionaldehyde substrate; active = well fitted inhibition curve with a large enough effect, not every such curve was filed as active; inconclusive = small, poorly fitted or top-dose-only effect, or another doubt; inactive = no such curve, though single readings can be large or run the other way
# PLK1 PBD inh – blocks phosphopeptide binding to human PLK1 polo-box domain; P53350; Plk1 PBD binding of FITC phosphopeptide, fluorescence polarization; Potency, µM, actives largely listed as inhibitors; 2.8% of 360,000 active; AID 720504; also: series mostly up to about 57 µM; nearly all actives have a fitted effect of over 65% in size
# Target sequence (P53350 whole entry, looked up, the tested form may be a part): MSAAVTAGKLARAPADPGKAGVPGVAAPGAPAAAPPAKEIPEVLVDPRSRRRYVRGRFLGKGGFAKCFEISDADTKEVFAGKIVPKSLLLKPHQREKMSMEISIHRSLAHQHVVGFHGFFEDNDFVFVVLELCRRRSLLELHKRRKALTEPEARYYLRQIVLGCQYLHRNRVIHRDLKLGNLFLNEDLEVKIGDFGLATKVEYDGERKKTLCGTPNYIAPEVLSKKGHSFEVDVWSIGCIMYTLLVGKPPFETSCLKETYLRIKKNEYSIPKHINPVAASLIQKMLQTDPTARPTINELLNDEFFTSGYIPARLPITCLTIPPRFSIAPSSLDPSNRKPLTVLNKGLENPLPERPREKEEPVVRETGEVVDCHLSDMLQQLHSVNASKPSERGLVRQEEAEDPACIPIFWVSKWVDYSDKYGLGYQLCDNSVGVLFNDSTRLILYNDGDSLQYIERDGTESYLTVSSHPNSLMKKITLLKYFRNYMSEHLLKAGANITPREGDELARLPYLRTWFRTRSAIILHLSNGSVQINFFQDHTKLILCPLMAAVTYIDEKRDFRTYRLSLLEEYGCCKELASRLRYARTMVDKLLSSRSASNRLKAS
# Numbers stand for hits; i = inactive; ? = inconclusive; nt = no result given; [ ] = dose if it differs, or a comment. Only some compounds are listed: those with a hit (about 12% of all), similar ones and a draw of the others. Unless noted, calls follow the shape of the dose curve; as a rule, active = well fitted curve in the direction sought with a large enough effect; inconclusive = small, poorly fitted or top-dose-only effect, or another doubt; inactive = no such curve, though single readings can be large; an effect the other way counts as inactive or inconclusive.
SMILES,Gal4-VP16 FLuc,RORgamma inh,Sfp inh,ALDH1A1 block,PLK1 PBD inh
CCNC(=O)N1CCC(c2nc3ccccc3s2)CC1,i,i,i,nt,i
COCCNC(=O)C(=O)NCC1OCCCN1S(=O)(=O)c1cccs1 (stereo not drawn),i,i,i,18µM,i
CNC(=S)NCc1ccc2[nH]c(C)cc2c1,i,i,i,i,?
C1CN=C(NC23CC4CC(CC(C4)C2)C3)C1,i,i,i,i,29.9µM
O=C(COc1ccc2oc(-c3ccccc3)cc(=O)c2c1)Nc1ccccc1,?,13µM,i,i,i
C1OCOCO1,i,i,i,i,nt
COc1ccc(Cl)cc1-c1ccc(C(=O)O)s1,i,i,i,?,nt
CCCC(=O)Nc1ccc(NC(=O)CCc2ccccc2)cn1,i,i,i,i,3µM
O=C(CCn1c(=O)oc2ccccc21)NCc1ccc2c(c1)OCO2,i,i,i,16µM,i
O=C(NC1CCN(Cc2ccccc2)CC1)c1ccc(-n2c(=O)c(=O)[nH]c3ccccc32)cc1,nt,nt,nt,i,nt
O=C(C1CC(c2ccc(F)cc2)=NO1)N1CCCCC1 (stereo not drawn),i,i,i,i,i
C=CCN(CC=C)c1ccc(N2C(=O)C3CCCCC3C2=O)cc1[N+](=O)[O-] (stereo not drawn),22.4µM,i,i,?,i
COCCN1C[C@@H](CO)O[C@@H](n2cnc3c(NCCO)ncnc32)C1,nt,nt,nt,nt,i
COc1cc(-c2nnc(-c3cc(OC)c(OC)c(OC)c3)o2)cc(OC)c1OC,i,i,i,?,i
CC(C)Oc1ccc(C2c3c(oc4ccccc4c3=O)C(=O)N2CCCN2CCOCC2)cc1 (stereo not drawn),i,i,i,8.91µM,i
O=C(Nc1ccccn1)c1cccs1,i,i,i,i,3.36µM
O=C(CSc1nnc(-c2ccncc2)o1)c1ccc2c(c1)OCCO2,i,i,i,0.79µM,i
CCc1ccc(CN(C)C(=O)c2cc(COc3cccc4cnccc34)on2)cc1,?,i,i,nt,i
CC(C)NC(=O)c1ccccc1NC(=O)/C=C/c1cccc([N+](=O)[O-])c1,7.94µM,?,i,i,i
COc1ccc(C(=O)NCc2oc(-c3ccccc3)cc2C(=O)O)cc1,i,i,25µM,?,i
Cc1ccc(S(=O)(=O)N2CCC[C@H]2C(=O)OCC(=O)c2ccc3c(c2)NC(=O)CO3)cc1,i,i,i,nt,26.7µM
Cc1ccc(-c2nnn(CC(=O)N(Cc3cccs3)C(C(=O)NC3CCCC3)c3ccco3)n2)o1 (stereo not drawn),?,i,i,22µM,i
COCCCn1c(-c2ccco2)nc2ccccc2c1=O,i,i,i,22µM,i
Cc1cc(OCC(=O)Nc2ccc(N3CCN(C)CC3)cc2)ccc1Cl,i,i,i,nt,i
CC(C)c1ccc(/C=N/NC(=O)C2CCCC2)cc1,?,i,i,nt,i
SMILES,Gal4-VP16 FLuc,RORgamma inh,Sfp inh,ALDH1A1 block,PLK1 PBD inh
CCOC(=O)C1=C(COc2ccccc2)NC(=O)NC1c1ccc(Cl)cc1 (stereo not drawn),i,i,i,nt,i
CN(C)c1ccc(-c2ccnc3c2CC(C)(C(=O)NCc2ccco2)O3)cc1 (stereo not drawn),nt,nt,nt,nt,i
COc1ccc2oc3c(ccc[n+]3C)c(=O)c2c1,nt,nt,nt,nt,i
CC(C)c1ccccc1NC(=O)COC(=O)COc1ccccc1[N+](=O)[O-],i,i,i,i,i
CCCCOC(=O)C(C)Nc1n[nH]c(=S)[nH]c1=O (stereo not drawn),i,i,50.1µM,?,26.7µM
O=C(NCC(F)(F)F)c1ccc(S(=O)(=O)N2CCN(C(=O)C3CCCO3)CC2)cc1 (stereo not drawn),nt,nt,nt,nt,i
O=[N+]([O-])c1ccccc1S(=O)(=O)Oc1ccc(C(=S)N2CCOCC2)cc1,i,?,i,?,5.3µM
CCCCn1c(-c2csc(C(C)C)c2)n[nH]c1=S,?,4µM,i,7.9µM,?
O=c1[nH]c(/C=C\c2cccnc2)c([N+](=O)[O-])c(=O)[nH]1,i,i,i,i,27µM
CC(C)(Oc1ccc(CCNC(=O)c2ccc(-c3ccccc3)o2)cc1)C(=O)O,i,i,i,i,i
Cc1c(Cl)cccc1NC(=O)Cn1cccc1,i,i,i,i,i
C=CCN1C(=O)/C(=C/c2ccc(O)cc2)S/C1=N/c1nccs1,i,i,i,3.2µM,i
COc1ccc(Cl)cc1NC(=O)C/C(C)=N/NC(=O)CC#N,i,i,i,i,26.7µM
COc1ccc(NC(=O)Cn2c(=O)n(CC3CCCO3)c(=O)c3ccccc32)c(OC)c1 (stereo not drawn),i,i,i,0.028µM,i
Cc1ccc2nc(SCC(=O)N/N=C/c3ccco3)cc(C)c2c1,i,i,i,i,i
CC1=NN(C(=O)c2ccncc2)C(=O)C1N=Nc1ccc2ccccc2c1 (stereo not drawn),nt,nt,nt,nt,i
N#Cc1c(-c2ccccc2)nc(SCC(=O)N(c2ccccc2)c2ccccc2)[nH]c1=O,i,i,i,12.6µM,?
CCCNC(=O)C1CCC(CNS(=O)(=O)c2ccc3c(c2)CC(C)N3C(C)=O)CC1 (stereo not drawn),i,i,i,nt,i
CC(C)Cn1c(SCC(=O)N2CCN(S(=O)(=O)c3ccccc3)CC2)nc2ccccc21,i,i[10 µM],i,13µM,i
CN1CCN(c2nc(-c3ccco3)cc(C(F)(F)F)n2)CC1,i,i,i,i,i
COc1ccccc1C(c1nnnn1Cc1ccccc1)N1CCN(C2CCCC2)CC1 (stereo not drawn),i,i,i,?,29.9µM
Clc1cccc(CNc2ccn3nc(-c4cccc(Cl)c4)cc3n2)c1,nt,nt,nt,nt,i
CCOC(=O)C1(CC2CC2)CCN(C(=O)c2ocnc2C)CC1,?,i,i,i,i
CC(C)COC(=O)CNc1n[nH]c(=S)[nH]c1=O,i,i,?,i,i
CCC(=O)NC(=S)Nc1ccc(-c2nc3ccc(C)cc3s2)cc1,0.89µM,1.1µM,i,i,i
SMILES,Gal4-VP16 FLuc,RORgamma inh,Sfp inh,ALDH1A1 block,PLK1 PBD inh
O=C1CS/C(=N/N=C/c2ccccc2)N1Cc1ccco1,i,i,?,11µM,i
CC(O)(c1ccc(Cl)cc1)C(c1ccccc1)c1ccccn1 (stereo not drawn),nt,nt,nt,nt,i
Cc1cc(/C=C2/C(=O)NN(c3ccccc3)C2=O)c(C)n1-c1cccc(O)c1,16µM,?,i,?,i
O=C1/C(=C/c2cccc(F)c2)CSc2sccc21,i,i,i,i,i
N/C(=N/O)c1nc(N2CCCCC2)nc(N2CCCCC2)n1,?,8.91µM,i,i,i
O=c1ccn2c(n1)SC(c1ccccc1)C2 (stereo not drawn),nt,nt,nt,nt,i
COc1cccc(-c2cc(N(C)Cc3ccco3)ncn2)c1,i,?,i,?,nt
Cc1csc(SCc2nnc(-c3ccccc3Br)o2)n1,i,?,i,?,i
O=C(C[C@@H]1C=C[C@H](NC(=O)Cc2ccccn2)[C@@H](CO)O1)NCCc1ccccc1,nt,nt,nt,nt,i
CN(C)/C=N/C(=S)Nc1ccc(F)cc1,?,11.2µM,i,i,i
Cc1c(C(=O)N/N=C/c2cccnc2)nnn1-c1nonc1N,i,i,i,nt,i

# Bioassay records: PubChem BioAssay, National Center for Advancing Translational Sciences (NCATS)
